Only some compounds are listed: those with a hit (about 4% of all), similar ones and a draw of the others.
Measles CPE – protection of cells from measles virus; Measles virus-infected cells, CPE protection, absorbance; protection (pct of control), % at 4 µM; hit rate 1.5% among 140,000; AID 841; in the data active = protection mostly above about 24%, no sharp cut-off; inactive = mostly below about 26%
HSV replic up – increases HSV replication in cells; HSV replication augmentation in cells, fold increase; maximum fold increase; hit rate 0.005% among 220,000; AID 1956; in the data active = maximum fold increase above about 1.5; tested in PC3 cells
ROMK mod – human ROMK K+ channel modulation, primary screen; P48048; Tet-inducible ROMK, thallium flux fluorescence; actives lie on both sides; B-score at 10 µM; hit rate 2% among 130,000;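 active = signal ratio slope over the read window, or its plate-corrected B-score, at least 3 SD from the plate mean, either direction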;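 note: B-score of the F/F0 ratio slope over 7 to 12 s after thallium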
Target sequence (P48048 whole entry, looked up): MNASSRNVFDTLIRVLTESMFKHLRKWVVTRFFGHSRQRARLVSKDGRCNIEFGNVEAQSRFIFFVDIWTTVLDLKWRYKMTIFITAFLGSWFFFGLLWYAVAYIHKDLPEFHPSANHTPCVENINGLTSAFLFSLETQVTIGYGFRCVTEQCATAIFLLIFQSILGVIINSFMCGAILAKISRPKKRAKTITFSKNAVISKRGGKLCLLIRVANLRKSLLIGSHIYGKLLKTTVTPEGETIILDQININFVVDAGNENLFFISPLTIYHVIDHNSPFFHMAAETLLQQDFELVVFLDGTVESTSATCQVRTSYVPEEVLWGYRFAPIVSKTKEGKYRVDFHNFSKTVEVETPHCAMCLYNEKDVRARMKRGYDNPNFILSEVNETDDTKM
Arbovirus inh – blocks arbovirus infection. hit rate 0.37% among 200,000. AID 1251. inhibition, % at 10 µM. arbovirus infection cell-based antiviral screen; in the data active = inhibition above about 30%
Cl transport mod – KCC2 (human) Cl- transport modulation; KCC2 cells, thallium flux FluoZin-2 fluorescence; hit rate 2.2% among 190,000; AID 1456; B-score of Tl+ flux slope (higher = more flux/activation; lower = inhibition) at 10 µM;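 active = thallium flux slope and its plate-corrected score both differing from the plate sample mean at a set confidence after two filtering rounds, in either direction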;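 note: slope of fluorescence scaled to starting intensity during 10 to 20 s after thallium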
Of the large screens only hits and unclear results are named; the others gave an inactive call.

O=C(Nc1ccc2ccccc2c1)c1ccc(Cl)cc1Cl	none (no result: Measles CPE, ROMK mod, Arbovirus inh)
COc1ccc2ccccc2c1CNC(=O)CC1C(=O)NCCN1CC(C)(C)C (centres undefined)	none (no result: Measles CPE, ROMK mod, Arbovirus inh)
N#Cc1c2c(c(-c3ccco3)[nH]c1=O)CCCC2	Measles CPE 46
CC(=O)Nc1cccc(NC(=S)Nc2ccc(F)cc2F)c1	none (no result: Measles CPE, Cl transport mod)
c1ccc2[nH]c3cc4ncnc4cc3nc2c1	none (no result: ROMK mod)
CSc1nc(-c2ccco2)nn1C(=O)c1ccco1	none (no result: ROMK mod)
O=C(OCn1ncc(Br)c(Br)c1=O)c1c(F)cccc1F	ROMK mod -4.2 (no result: Cl transport mod)
CCN(CC(=O)N1CCOCC1)S(=O)(=O)c1ccc(C)cc1	none (no result: ROMK mod)
CCO[C@H]1OC(C(=O)O)=C[C@@H](c2ccccc2)[C@@H]1CCCO	none (no result: Measles CPE, ROMK mod, Arbovirus inh, Cl transport mod)
CCc1ccc(C(=O)/C=C/NCc2ccc(F)cc2)cc1	HSV replic up 1.5 (no result: ROMK mod)
N=c1n(CCN2CCCCC2)c2ccccc2n1CC(O)COc1ccccc1 (centres undefined)	none (no result: ROMK mod)
Cc1ccc(Oc2cnc3ccccc3n2)cc1	Measles CPE 67 (no result: ROMK mod)
O=C1C(=O)c2ccc(-c3ccccc3)cc2-c2ccccc21	none
O=C(NC(=S)NC1CCCCCC1)c1cncc(Br)c1	Cl transport mod 48
CC(C)CCNC(=O)COC(=O)c1cc(Br)c(Br)s1	none (no result: Measles CPE)
CC(=O)C1=C(O)C(=O)N(CCc2c[nH]c3ccccc23)C1c1cccc(O)c1 (centres undefined)	Measles CPE 25
CC1CCCCC1NC(=O)CCCn1c(=S)[nH]c2ccccc2c1=O (centres undefined)	none (no result: Measles CPE)
C/C(=N\Nc1ccc(Cl)c(C(=O)O)c1)c1ccc[nH]1	none (no result: Measles CPE, ROMK mod, Arbovirus inh)
CSc1nc(-c2ccc(Cl)cc2)nn1C(=O)c1ccco1	Measles CPE 52
CCN(CC)C(=O)Cn1cnc2c1c(=O)n(C)c(=O)n2C	Measles CPE 44 (no result: Cl transport mod)
O=C(Nc1nc(=O)c2ccccc2s1)c1ccccc1	ROMK mod 3, Cl transport mod 42
O=c1cc(O)nc(-c2ccc(Cl)cc2)s1	none (no result: Measles CPE)
Cc1ccccc1NC(=S)NC(=O)c1cncc(Br)c1	Cl transport mod 29
Cc1csc2ncc(C(=O)N3CCCc4ccccc43)c(=O)n12	none (no result: ROMK mod)
Nc1cccc(Nc2nc(OC(C(F)(F)F)C(F)(F)F)nc(OC(C(F)(F)F)C(F)(F)F)n2)c1	Measles CPE 42 (no result: ROMK mod)
Cc1ccc(-c2nc(=S)c3c(n2Cc2ccco2)CCCC3)cc1	Cl transport mod 25
CCOc1cccc(CNCCSc2nnnn2C)c1	none (no result: Measles CPE, ROMK mod, Cl transport mod)
O=C1NC(=O)/C(=C/c2ccccc2Oc2ccc(Cl)cc2)S1	none (no result: ROMK mod, Cl transport mod)
NS(=O)(=O)c1cccc(NC(=O)COC(=O)CN2C(=O)C3CC=CCC3C2=O)c1 (centres undefined)	none (no result: Measles CPE)
COc1ccc(C2C=C(c3ccc(C)cc3)Nc3ncnn32)cc1 (centres undefined)	Arbovirus inh 86 (no result: HSV replic up, Cl transport mod)
COCCCNC(=O)CSC1=Nc2ccccc2C2=NC(c3ccccc3)C(=O)N12 (centres undefined)	none (no result: Measles CPE)
CC(=O)Nc1cccc(NC(=O)CSc2nnnn2-c2ccc3c(c2)OCO3)c1	none (no result: Measles CPE, ROMK mod, Arbovirus inh, Cl transport mod)
S=c1[nH]cnc2scc(-c3ccccc3)c12	ROMK mod 6.1, Cl transport mod 62
COc1cccc(C(=O)Nc2nc(-c3ccccc3)c(-c3ccccc3)o2)c1	HSV replic up inconclusive, Cl transport mod 29 (no result: ROMK mod)
CCc1c(C)c(C#N)c2nc3ccccc3n2c1NCc1ccco1	Cl transport mod -3.8
COc1cccc(-c2nc(=S)c3c(n2Cc2ccco2)CCCC3)c1	Cl transport mod 13 (no result: ROMK mod)
N#CCCN(Cc1ccccc1)C(=S)NC(=O)c1ccccc1	none (no result: ROMK mod, Cl transport mod)
Cc1cc(C(=O)N/N=C/c2ccccc2Br)no1	ROMK mod 3.1
O=Cc1cn(-c2ccccc2)nc1-c1cc2cc(O)ccc2oc1=O	Arbovirus inh 33
Fc1cc(F)c2nc(N3CCCC3)sc2c1	none (no result: Measles CPE, HSV replic up, ROMK mod)
Cc1cc2cc3c(cc2nc1SCC(=O)O)OCCO3	none (no result: ROMK mod)
COc1ccc(N(CC(=O)Nc2nccs2)S(=O)(=O)c2c(C)[nH]c(=O)[nH]c2=O)cc1	none (no result: Measles CPE)
O=C(NCCOc1ccc2ccccc2c1)c1cncc(Br)c1	none (no result: Measles CPE, Arbovirus inh)
Cc1ccc(Cl)cc1-c1ccc(C=Nc2ccc(N3CCOCC3)cc2)o1	Measles CPE 60 (no result: ROMK mod)
CC1(c2ccccc2)NC(=O)N(Cc2ccc([N+](=O)[O-])cc2)C1=O (centres undefined)	Measles CPE 53 (no result: ROMK mod)
CN(C)S(=O)(=O)c1ccc(C(=O)Nc2nnc(-c3ccc4c(c3)CCCC4)o2)cc1	Cl transport mod 8.1 (no result: ROMK mod)
CCOc1ccc2nnnn2n1	none (no result: Cl transport mod)
COc1ccc(CN(CCC#N)C(=S)NC(=O)c2ccccc2)cc1	Cl transport mod 17
CCCCOC(=O)Nc1nnc(CCc2ccccc2)s1	Measles CPE 51
CN=C1CC(SC)=C1c1ccc(C)cc1	ROMK mod -2.9

Compound activity deposited in PubChem BioAssay by several laboratories.
